Data reported in PubChem BioAssay.
Activity calls are given as the source filed them. No rule for the calls is given here. Where a SMILES comes first, the peptide text is derived from it. [ ]: non-standard residue; d: D form. The star is where a group is joined. ξ: configuration not given here. Cbz = O=C(OCc1ccccc1)*; ξK = NCCCCC(N)C(=O)O

These compounds were tested against Pantothenate synthetase (Mycobacterium tuberculosis (strain ATCC 25618 / H37Rv)) (UniProt P9WIL5) (assay: Recombinant Mtb pantothenate synthetase (PanC) inhibitors, coupled enzyme, confirmatory (AID 375;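 also: 0% = full reaction with vehicle and 100% = no enzyme background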)). Settings: coupled enzyme assay; at 10 µM, hits give high values.
Pantothenate synthetase (Mycobacterium tuberculosis (strain ATCC 25618 / H37Rv)), sequence (P9WIL5 whole entry, looked up): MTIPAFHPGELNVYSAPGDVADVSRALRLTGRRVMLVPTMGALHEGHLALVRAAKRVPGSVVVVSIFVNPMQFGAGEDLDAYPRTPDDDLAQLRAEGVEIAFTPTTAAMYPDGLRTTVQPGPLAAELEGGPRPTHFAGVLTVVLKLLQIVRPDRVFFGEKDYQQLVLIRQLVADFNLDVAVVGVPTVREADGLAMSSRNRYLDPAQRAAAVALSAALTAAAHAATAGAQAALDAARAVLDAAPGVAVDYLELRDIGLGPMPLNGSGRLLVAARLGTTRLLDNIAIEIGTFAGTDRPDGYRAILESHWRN

Compound | inhibition
CCc1c(C)n([O-])c2c([n+]1=O)CCC2 | 0% (inactive)
COc1ccccc1N(CN1CCCC1=O)C(=O)c1c(F)cccc1Cl | 0% (inactive)
CCC(C)(NC(=O)c1ccc(=O)[nH]c1)C(=O)NC1CCCC1 (stereo not given) | 0% (inactive)
CCNC(=O)C1CC(=O)N(Cc2ccc3c(c2)OCO3)C(=Nc2ccc(F)cc2)S1 (stereo not given) | 0% (inactive)
Cn1c(=O)c(-c2ccccc2)nn2c3ccccc3nc12 | 0% (inactive)
COc1ccc2c(c1)cc(C(=O)O)n2C | 6% (inactive)
CCCOc1cccc(NC(=O)c2c(-c3ccccc3)noc2C)c1 | 0% (inactive)
CCCCNC(=O)OC(C)CNC(=O)Oc1cccc(C)c1 (stereo not given) | 0% (inactive)
CCCCC(=O)NCCNc1nc2c(c(=O)n(C)c(=O)n2C)n1Cc1ccccc1 | 0% (inactive)
CC(=O)N1CCC2(CC1)CC(=O)c1cc(OCC(=O)NCc3ccc(C)cc3)ccc1O2 | 3% (inactive)
NC(=O)C1(N2CCCCC2)CCN(Cc2ccccc2Cl)CC1 | 0% (inactive)
Cn1c2ccccc2c2ncn(CCCN3CCOCC3)c(=O)c21 | 0% (inactive)
CC1Cc2ccccc2N1Cc1cc(=O)n2ccsc2n1 (stereo not given) | 0% (inactive)
CC1CCN(c2nc3c(c(=O)[nH]c(=O)n3C)n2CCSc2ncccn2)CC1 | 0% (inactive)
C=CCNc1oc(-c2cccc3ccccc23)nc1C#N | 0% (inactive)
Cc1ccc(C)c(C(=O)CC2(O)C(=O)Nc3ccccc32)c1 (stereo not given) | 5% (inactive)
COC(=O)C(CCCCNC(=O)OCc1ccccc1)NC(=O)CN (stereo not given) (H-Gly-[ξK](Cbz)-OMe) | 0% (inactive)
COc1cccc(NC(=O)N(CCCN2CCOCC2)C(C)c2cc3cccc(OC)c3o2)c1 (stereo not given) | 0% (inactive)
Cc1cccc(C)c1NC(=O)CS(=O)CC(=O)NC1CCCc2ccccc21 (stereo not given) | 12% (inactive)
CC(C)C(=O)N1CCN(c2nc(-c3ccccc3)c3c(c2C#N)CCCC3)CC1 | 0% (inactive)

Compound | inhibition
COc1ccccc1C1c2c(oc3ccc(Cl)cc3c2=O)C(=O)N1c1cc(C)on1 (stereo not given) | 0% (inactive)
COC(=O)C1=C(N)Oc2cc(C)[nH]c(=O)c2C1c1ccncc1 (stereo not given) | 0% (inactive)
CCOC(=O)c1ccccc1NC(=O)c1cccnc1 | 0% (inactive)
Cc1c(NC(=O)C(C)OC(=O)c2cc3c4ccccc4n(C)c3s2)c(=O)n(-c2ccccc2)n1C (stereo not given) | 0% (inactive)
Fc1ccc(-n2c(Cc3ccccc3)nnc2SCc2nc(-c3cccs3)no2)cc1 | 0% (inactive)
COc1ccc(N2C(=O)CC(N3CCN(c4ccccc4F)CC3)C2=O)cc1 (stereo not given) | 0% (inactive)
O=C(O)CCCC(=O)Nc1nc(-c2ccc(F)cc2)cs1 | 0% (inactive)
COc1cc(-c2c(C#N)c(N)nc3c2CCCC3)cc(OC)c1OC | 5% (inactive)
c1cncc(-c2nnc3n2N=C(c2cccs2)CS3)c1 | 6% (inactive)
O=C(Nc1ccc2snnc2c1)N1CCN(c2ccccc2)CC1 | 0% (inactive)
COc1cc(OC)cc(C(=O)N2CCN(C(=O)c3ccc(OC)c(OC)c3)CC2)c1 | 1% (inactive)
Cc1ccc(-n2c(Cc3cccn3C)nnc2SCC(=O)NCc2ccc3c(c2)OCO3)cc1 | 0% (inactive)
Cc1nnc(C)c2c(C)n(Cc3ccc4c(c3)OCO4)c(C)c12 | 0% (inactive)
CCOC(=O)N1CCC(N2C(=O)c3ccccc3C2Nc2cc(Cl)c(OC)cc2OC)CC1 (stereo not given) | 0% (inactive)
CCOc1ccc2ccccc2c1C(=O)N1CCN(c2ccccc2)CC1 | 9% (inactive)
CSc1cccc(NC(=O)C2CCCN2S(=O)(=O)c2ccc3c(c2)CCC(=O)N3)c1 (stereo not given) | 0% (inactive)
C=CCn1c(=O)/c(=C/c2ccc(O)cc2)s/c1=C(/C#N)c1nnc2n1CCCCC2 | 0% (inactive)
CCC(=O)Nc1c(C#N)c2nc3ccccc3nc2n1-c1ccccc1C | 16% (inactive)
O=C(OCC#CCSc1nnc(-c2ccccc2)o1)c1cccs1 | 0% (inactive)
CN(c1ccccc1C(=O)NCC1CCCO1)S(C)(=O)=O (stereo not given) | 2% (inactive)
